In PubChem BioAssay AID1159580 (chemical genetic matrix, 2015):
Out of some 5,500 compounds screened, about 2,000 (36%) were called active. Another 18% or so got no clear call; they are omitted. No stated cut-off is given here; in the data, active means normalized growth mostly below about 0.91 (no sharp cut-off); inconclusive means no clear call, values can overlap the other calls; inactive means mostly above about 0.92. The list shows a part of the results.

Test: chemical genetic growth profiling, strain panel (AID 1159580);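 further: tested at 20 µM; growth read once vehicle control cultures reached saturation at 30 °C; 1 = growth at the plate median or of vehicle wells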
Details: growth OD

Measured: normalized growth

CCCCCC(C)N (configuration not stated)
inactive: S. cerevisiae deletion strains, locus YJR075W, strain HOC1, stronger effect = lower value 1.02 | S. cerevisiae deletion strains, locus YKL009W, strain mrt4, stronger effect = lower value 0.946 | S. cerevisiae deletion strains, locus YKL068W, stronger effect = lower value 1 | S. cerevisiae deletion strains, locus YKL085W, strain MDH1 (second series), stronger effect = lower value 1.05 | S. cerevisiae deletion strains, locus YKL085W, strain MDH1, stronger effect = lower value 1.05 | S. cerevisiae deletion strains, locus YKL160W, strain elf1, stronger effect = lower value 1.03 | S. cerevisiae deletion strains, locus YKL190W, strain CNB1, stronger effect = lower value 1.02 | S. cerevisiae deletion strains, locus YKR001C, strain vps1, stronger effect = lower value 0.988 | S. cerevisiae deletion strains, locus YKR026C, strain gcn3, stronger effect = lower value 1.03 | S. cerevisiae deletion strains, locus YKR091W, strain srl3, stronger effect = lower value 1.02 | S. cerevisiae deletion strains, locus YLL001W, strain dnm1, stronger effect = lower value 1.03 | S. cerevisiae deletion strains, locus YLL026W, stronger effect = lower value 1.03 | S. cerevisiae deletion strains, locus YLL041C, strain sdh2, stronger effect = lower value 1.02 | S. cerevisiae deletion strains, locus YLR027C, strain aat2, stronger effect = lower value 1.03 | S. cerevisiae deletion strains, locus YLR039C, strain RIC1, stronger effect = lower value 1.04 | S. cerevisiae deletion strains, locus YLR058C, strain SHM2, stronger effect = lower value 1.02 | S. cerevisiae deletion strains, locus YLR102C, strain apc9, stronger effect = lower value 0.995 | S. cerevisiae deletion strains, locus YLR113W, strain HOG1, stronger effect = lower value 0.978 | S. cerevisiae deletion strains, locus YLR221C, strain rsa3, stronger effect = lower value 1.03 | S. cerevisiae deletion strains, locus YLR258W, strain gsy2, stronger effect = lower value 1.02 | S. cerevisiae deletion strains, locus YLR262C, strain YPT6 (second series), stronger effect = lower value 1.05 | S. cerevisiae deletion strains, locus YLR262C, strain YPT6, stronger effect = lower value 1.05 | S. cerevisiae deletion strains, locus YLR268W, strain sec22, stronger effect = lower value 0.972 | S. cerevisiae deletion strains, locus YLR320W, strain mms22, stronger effect = lower value 1.04 | S. cerevisiae deletion strains, locus YLR330W, strain CHS5, stronger effect = lower value 1.01 | S. cerevisiae deletion strains, locus YLR342W, strain FKS1 (second series), stronger effect = lower value 1.03 | S. cerevisiae deletion strains, locus YLR342W, strain FKS1, stronger effect = lower value 1.03 | S. cerevisiae deletion strains, locus YLR357W, strain rsc2, stronger effect = lower value 1.05 | S. cerevisiae deletion strains, locus YLR370C, strain arc18, stronger effect = lower value 1.04 | S. cerevisiae deletion strains, locus YLR371W, strain rom2, stronger effect = lower value 0.989 | S. cerevisiae deletion strains, locus YLR384C, strain iki3, stronger effect = lower value 1.02 | S. cerevisiae deletion strains, locus YLR418C, strain cdc73, stronger effect = lower value 0.994 | S. cerevisiae deletion strains, locus YML016C, strain PPZ1, stronger effect = lower value 1.01 | S. cerevisiae deletion strains, locus YML032C, strain rad52, stronger effect = lower value 0.986 | S. cerevisiae deletion strains, locus YML120C, strain ndi1, stronger effect = lower value 1.03 | S. cerevisiae deletion strains, locus YML124C, strain tub3, stronger effect = lower value 0.997 | S. cerevisiae deletion strains, locus YMR058W, strain fet3, stronger effect = lower value 1.02 | S. cerevisiae deletion strains, locus YMR078C, strain ctf18, stronger effect = lower value 0.98 | S. cerevisiae deletion strains, locus YMR125W, strain sto1, stronger effect = lower value 1.03 | S. cerevisiae deletion strains, locus YMR129W, stronger effect = lower value 1.02 | S. cerevisiae deletion strains, locus YMR205C, strain PFK2, stronger effect = lower value 1.05 | S. cerevisiae deletion strains, locus YMR223W, strain ubp8, stronger effect = lower value 1.02 | S. cerevisiae deletion strains, locus YMR231W, strain pep5, stronger effect = lower value 1.03 | S. cerevisiae deletion strains, locus YMR263W, strain SAP30, stronger effect = lower value 1.02 | S. cerevisiae deletion strains, locus YMR307W, strain GAS1, stronger effect = lower value 1.03 | S. cerevisiae deletion strains, locus YNL067W, strain RPL9B, stronger effect = lower value 1.01 | S. cerevisiae deletion strains, locus YNL071W, strain lat1, stronger effect = lower value 1.03 | S. cerevisiae deletion strains, locus YNL128W, strain TEP1, stronger effect = lower value 1.01 | S. cerevisiae deletion strains, locus YNL153C, strain GIM3, stronger effect = lower value 1.01 | S. cerevisiae deletion strains, locus YNL183C, strain NPR1, stronger effect = lower value 0.943 | S. cerevisiae deletion strains, locus YNL209W, strain ssb2, stronger effect = lower value 1.03 | S. cerevisiae deletion strains, locus YNL233W, strain BNI4, stronger effect = lower value 1.02 | S. cerevisiae deletion strains, locus YNL248C, strain rpa49, stronger effect = lower value 1.03 | S. cerevisiae deletion strains, locus YNL250W, strain rad50, stronger effect = lower value 0.994 | S. cerevisiae deletion strains, locus YNL271C, strain bni1, stronger effect = lower value 0.985 | S. cerevisiae deletion strains, locus YNL298W, strain CLA4, stronger effect = lower value 0.989 | S. cerevisiae deletion strains, locus YNL307C, strain MCK1, stronger effect = lower value 0.999 | S. cerevisiae deletion strains, locus YNL322C, strain KRE1 (second series), stronger effect = lower value 1.04 | S. cerevisiae deletion strains, locus YNL322C, strain KRE1, stronger effect = lower value 1.01 | S. cerevisiae deletion strains, locus YNR049C, strain mso1, stronger effect = lower value 1.03 | S. cerevisiae deletion strains, locus YNR052C, strain pop2, stronger effect = lower value 0.988 | S. cerevisiae deletion strains, locus YOL006C, strain TOP1, stronger effect = lower value 1.01 | S. cerevisiae deletion strains, locus YOL012C, strain htz1 1.25 | S. cerevisiae deletion strains, locus YOL147C, strain pex11, stronger effect = lower value 1 | S. cerevisiae deletion strains, locus YOR001W, strain rrp6, stronger effect = lower value 1 | S. cerevisiae deletion strains, locus YOR061W, strain CKA2, stronger effect = lower value 1.02 | S. cerevisiae deletion strains, locus YOR069W, strain VPS5, stronger effect = lower value 1.01 | S. cerevisiae deletion strains, locus YOR070C, strain gyp1, stronger effect = lower value 1.02 | S. cerevisiae deletion strains, locus YOR080W, strain dia2, stronger effect = lower value 1.04 | S. cerevisiae deletion strains, locus YOR083W, strain WHI5, stronger effect = lower value 1.02 | S. cerevisiae deletion strains, locus YOR106W, strain vam3, stronger effect = lower value 1.04 | S. cerevisiae deletion strains, locus YOR136W, strain idh2, stronger effect = lower value 0.988 | S. cerevisiae deletion strains, locus YOR144C, strain elg1, stronger effect = lower value 0.992 | S. cerevisiae deletion strains, locus YOR184W, strain ser1, stronger effect = lower value 0.982 | S. cerevisiae deletion strains, locus YOR231W, strain MKK1, stronger effect = lower value 0.997 | S. cerevisiae deletion strains, locus YOR265W, strain rbl2, stronger effect = lower value 1.02 | S. cerevisiae deletion strains, locus YOR270C, strain vph1, stronger effect = lower value 1.07 | S. cerevisiae deletion strains, locus YOR290C, strain snf2, stronger effect = lower value 1.02 | S. cerevisiae deletion strains, locus YOR316C, strain cot1, stronger effect = lower value 0.999 | S. cerevisiae deletion strains, locus YPL051W, strain arl3, stronger effect = lower value 1.01 | S. cerevisiae deletion strains, locus YPL055C, strain LGE1, stronger effect = lower value 1.03 | S. cerevisiae deletion strains, locus YPL078C, strain atp4, stronger effect = lower value 1.03 | S. cerevisiae deletion strains, locus YPL106C, strain sse1, stronger effect = lower value 1.03 | S. cerevisiae deletion strains, locus YPL240C, strain hsp82, stronger effect = lower value 1.03 | S. cerevisiae deletion strains, locus YPL241C, strain CIN2, stronger effect = lower value 1 | S. cerevisiae deletion strains, locus YPL256C, strain CLN2, stronger effect = lower value 0.992 | S. cerevisiae deletion strains, locus YPR119W, strain clb2, stronger effect = lower value 0.989 | S. cerevisiae deletion strains, locus YPR141C, strain kar3, stronger effect = lower value 0.99 | S. cerevisiae deletion strains, locus YPR163C, strain tif3, stronger effect = lower value 0.992 | S. cerevisiae deletion strains, locus YPR167C, strain met16, stronger effect = lower value 0.998 | S. cerevisiae deletion strains, strain wtn01, stronger effect = lower value 0.997 | S. cerevisiae strains, strain wild type, stronger effect = lower value 1.01
